Results from PubChem BioAssay (NCI).
Compounds without any hit were thinned out: in the full panel of roughly 83,000, 20% have a hit.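 In brief: 96-well plates, 48 h treatment, single concentration, percent growth endpoint.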 A number with no mark means an inactive call. Active and inactive are the calls of the source.

Tested on: ACHN renal
Experiment: NCI-60 one-dose screen, 48 h (100 = growth as untreated, 0 = no growth, -100 = all killed)
Conditions: 10 µM unless noted
Protocol: Growth inhibition of the ACHN human tumor cell line is measured as a screen for anti-cancer activity. Cells are grown in 96 well plates and exposed to the test compound for 48 hours. Compounds are tested at a single concentration, which is 10^-5 M for most compounds. The reported endpoint is percent growth (GI% or GIPRCNT), where numbers from 0 - 100% represent growth inhibition, and numbers from -100% - 0 represent cell death. For example, a value of 40 represents 60% growth inhibition. A value of 0 means no net growth occurred over the course of the experiment. A value of -40 indicates 40% of cells at the beginning of the experiment died by the end of the experiment. A value of -100 means all cells are dead at the end of the experiment.
NCI-60 Human Tumor Cell Lines Screen was performed using the standard one-dose NCI protocol, which is described in more detail at https://dtp.cancer.gov/discovery_development/nci-60/default.htm.
Compounds with GIPRCNT values below 10 were considered active. Activity score was based on GIPRCNT using the following formula: […]
Score is 0 for GIPRCNT values of 100 or above, 50 for GIPRCNT values of 0, and 100 for GIPRCNT values of -100.

| Structure (SMILES) | growth |
| --- | --- |
| CC(=O)N1N=C(c2ccc(Nc3nc(Nc4ccccc4)nc(Nc4ccccc4)n3)cc2)CC1c1ccccc1 (stereo not given) | 93.5% |
| Cc1ccccc1/C=C/C(=O)c1cccc(OCCCCOc2cccc(C(=O)/C=C/c3ccccc3C)c2)c1 | 101% |
| Oc1c(Br)cc(Br)c2ccc(Cn3cc(-c4ccccc4C(F)(F)F)nn3)nc12 | 61.8% |
| N#Cc1c(-c2ccccc2)cc(-c2ccc(Nc3nc(Nc4ccc(Cl)cc4)nc(Nc4ccc(Cl)cc4)n3)cc2)nc1N | -32.5% (active) |
| O=C(Cn1cc(CSc2nc3ccccc3o2)nn1)Nc1ccc(F)cc1F | 93.9% |
| CC(C)c1ccc(C(=O)Nc2sc3c(c2C(N)=O)CCC(=O)C3)cc1 | -96.8% (active) |
| COC(=O)c1c(C)c2n(c1C)C(=O)C(c1ccccc1)=C2 | 74% |
| COCCOc1cc2ncnc(N3CCN(c4cc(S(C)(=O)=O)c(C)cc4Cl)CC3)c2cc1OCCOC | 100% |
| COC(=O)c1nc(-c2ccccc2)oc1S(=O)(=O)Cc1ccccc1 | -35% (active) |
| CC1CCN(S(=O)(=O)c2ccc(S(=O)(=O)N3CCCC(c4nc5c(nnn5Cc5cccc(Cl)c5)c(=O)[nH]4)C3)cc2)CC1 (stereo not given) | 71.7% |
| N=C(N)c1ccc(-c2ccc(-c3ccc(Cl)c(Cl)c3)s2)nc1 | -62.8% (active) |
| COC(=O)/C=C1/SC(=Nc2ccc(C(F)(F)F)cc2)N(CCc2c[nH]c3ccc(O)cc23)C1=O | -46.1% (active) |
| O=C(NCCCl)Nc1ncccc1OCc1ccccc1 | 110% |
| CC(=O)Oc1ccc(N2C(=O)C(Cl)=C(Nc3cccc(C(F)(F)F)c3)C2=O)cc1 | 95% |
| COc1ccc(Nc2ncc(Br)c(NCCCNC(=O)C3CCCC3)n2)cc1 | 19.8% |
| CN(C)CCNC(=O)c1cc2c3cc(Cl)ccc3[nH]c2c2ncccc12 | 10.2% |
| COc1cc(/C=C/C(=O)c2ccc(F)cc2)ccc1OCCCCOc1ccc(/C=C/C(=O)c2c(C)nc3ccccc3c2C)cc1OC | 95.8% |
| Cc1ccc(-c2nc(N3CCCNCC3)c3oc(-c4ccc(C)cc4)nc3n2)cc1 | -77.1% (active) |
| O=C(Nc1cccc(-c2ccc(N3CCOCC3)nn2)c1)Nc1cccc(C(F)(F)F)c1 | 65.7% |
| COC12C=C/C(=C(/C(=O)OCc3ccncn3)C(=O)CCCCCCCCC3(OC)C=C/C(=C(/C(=O)OCc4ccncn4)C(=O)CCCCCCCC1)O3)O2 | -74.8% (active) |

| Structure (SMILES) | growth |
| --- | --- |
| CC1=C2[C@@H](CC1)[C@]1(C)O[C@@](C(C)C)(C[C@H]1OC(=O)[C@H](C)O)[C@H]2OC(=O)/C=C/c1ccccc1 | 8.57% (active) |
| O=C(CSc1nc2sc3c(c2c(=O)n1-c1ccccc1)CCCCC3)N/N=C/c1cccc([N+](=O)[O-])c1 | 80.6% |
| CNC(=O)c1ccccc1Oc1nc(Nc2cc(OC)c(OC)c(OC)c2)ncc1Br | 67.1% |
| O=C1Nc2ccccc2/C1=C/c1nc2ccccc2c(=O)[nH]1 | 91.9% |
| O=[N+]([O-])c1cccc(-c2nc3cc4nc5ccccc5[nH]c4cc3n2)c1 | 103% |
| N#CSCC1CC(O)(c2ccccc2)CC(c2ccc(F)cc2)O1 (stereo not given) | 9.51% (active) |
| CCOC(=O)c1c2c(n3cccc(F)c13)C(=O)c1ncccc1C2=O | 7% (active) |
| O=S(=O)(Nc1ccc(F)cc1F)c1ccc(-c2cnc(C3CC3)o2)cc1 | 38.5% |
| Fc1cccc(Oc2ccc(Nc3ncnc4ccc(OCCCN5CCOCC5)cc34)cc2Cl)c1 | 32.3% |
| CN1C(=O)/C(=C\c2nc([P+](c3ccccc3)(c3ccccc3)c3ccccc3)c(N3CCOCC3)o2)SC1=S | 102% |
| Nc1ncnc2c1C(c1ccc(Br)cc1)c1sc3c(F)cccc3c1O2 (stereo not given) | 93.7% |
| CCOC(=O)C1=C(c2ccccc2)N=C2SC=C(c3ccc(Cl)cc3)N2C1c1ccc(Cl)cc1 (stereo not given) | 91.3% |
| O=C1/C(=C\c2ccc3nccnc3c2)SC(=S)N1CCc1ccc(O)cc1 | 94% |
| COc1cc2c(c(OC)c1OC)CCC(c1cccc(C(=O)Nc3ccc(C#N)cc3)c1)O2 (stereo not given) | 39.8% |
| CSc1nc2ccccc2cc1/C=C1/C=C(c2ccccc2)NC1=O | 102% |
| Cc1ccc(Nc2cc(N)nc(N)n2)cc1Cl | 101% |
| CN(C)c1ccc(C(=O)OCCCCCCl)cc1 | 102% |
| Cn1cc(-c2nonc2-c2cn(C)c3ccccc23)c2ccccc21 | 44.4% |
| O=c1c2cccc3c(N4CCCC4)ccc(c32)c2nc3ccccc3n12 | 52.3% |
| C=C(CBr)[C@@H]1CC[C@]2(C(=O)O)CC[C@]3(C)[C@H](CC[C@@H]4[C@@]5(C)CCC(=O)C(C)(C)[C@@H]5CC[C@]43C)[C@@H]12 | 81.4% |
